Where “and” joins values, the source holds several entries; their conditions need not be identical. Equal entries are not always repeated. Results filed as inconclusive are left out. Where a structure was tested more than once in an assay, its records may differ in their call. Calls of active or inactive are those of the source. The calls were made as follows, unless noted: active = hit-call score of the fitted dose curve at least 0.9, where 1 is the maximum; inactive = score below 0.9.
Tests used:
[1] = read-out: Pyruvate Dehydrogenase Kinase 4 (PDK4), PDK4 (gene 5166); assay: LTEA_HepaRG_PDK4: Life Technologies and Expression Analysis (LTEA) Assay for Pyruvate Dehydrogenase Kinase 4 (PDK4) using HepaRG (AID 2283525); conditions: mRNA level, 48 h; actives raise or lower the signal
Outline: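 Readout is qRT-PCR of PDK4 transcript, normalized to three housekeeping genes, with bidirectional fitting against 0.5% DMSO vehicle. Differentiated HepaRG cells were treated 48 h in serum-free induction medium, duplicate wells, eight-point half-log series topping at 100 uM.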

[2] = read-out: NAD(P)H dehydrogenase [quinone] 1 (NQO1), NQO1 (gene 1728); assay: LTEA_HepaRG_NQO1: Life Technologies and Expression Analysis (LTEA) Assay for NAD(P)H dehydrogenase [quinone] 1 (NQO1) using HepaRG (AID 2283526); conditions: mRNA level, 48 h; actives raise or lower the signal
Outline: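 Transcript induction or suppression is quantified by qRT-PCR in human HepaRG liver cells dosed for 48 hours. Eight half-log concentrations topping at 100 uM are used, with 0.5% DMSO as vehicle and baseline.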

[3] = read-out: Nuclear factor erythroid 2-related factor 2 (Homo sapiens) (UniProt Q16236); assay: LTEA_HepaRG_NFE2L2: Life Technologies and Expression Analysis (LTEA) Assay for Nuclear factor erythroid 2-related factor 2 (NFE2L2) Transcription Factor using HepaRG (AID 2283527); conditions: mRNA level, 48 h; actives raise or lower the signal;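 also: TaqMan qRT-PCR transcript level normalised to ACTB GAPDH and POLR2A housekeeping genes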
Outline: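 NFE2L2 transcript level was read by qRT-PCR (housekeeping ACTB/GAPDH/POLR2A normalisation) after 48 h chemical treatment of HepaRG in serum-free induction medium. Duplicate 8-point half-log curves, top 100 uM, 0.5% DMSO vehicle; up- or down-regulation fitted against vehicle.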

[4] = read-out: succinate dehydrogenase complex iron sulfur subunit B (SDHB), SDHB (gene 6390); assay: LTEA_HepaRG_SDHB: Life Technologies and Expression Analysis (LTEA) Assay for succinate dehydrogenase complex iron sulfur subunit B (SDHB) using HepaRG (AID 2283528); conditions: mRNA level, 48 h; actives raise or lower the signal
Outline: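 HepaRG, 48 h exposure, 8-pt half-log series from 100 uM in 0.5% DMSO, duplicates. Readout: SDHB mRNA by Fluidigm qRT-PCR vs housekeeping genes; bidirectional fit relative to DMSO.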

[5] = read-out: solute carrier (SLCO1B1), SLCO1B1 (gene 10599); assay: LTEA_HepaRG_SLCO1B1: Life Technologies and Expression Analysis (LTEA) Assay for solute carrier (SLCO1B1) using HepaRG (AID 2283530); conditions: mRNA level, 48 h; actives raise or lower the signal
Outline: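 SLCO1B1 transcript levels were quantified by TaqMan qRT-PCR using three housekeeping genes for normalization. This followed 48 h chemical exposure (100 uM top, half-log, 8 points, 0.5% DMSO) of HepaRG liver cells, with gain or loss fitted relative to DMSO.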

[6] = read-out: sulfotransferase 2A1 (SULT2A1), SULT2A1 (gene 6822); assay: LTEA_HepaRG_SULT2A1: Life Technologies and Expression Analysis (LTEA) Assay for sulfotransferase 2A1 (SULT2A1) using HepaRG (AID 2283531); conditions: mRNA level, 48 h; actives raise or lower the signal
Outline: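 Expression change of SULT2A1, by qRT-PCR with three housekeeping-gene normalization, was scored bidirectionally versus DMSO. Cells: differentiated HepaRG, dosed in duplicate for 48 h across 8 points, highest 100 µM, half-log dilution, 0.5% DMSO.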

[7] = read-out: Transforming Growth Factor (TGFA), TGFA (gene 7039); assay: LTEA_HepaRG_TGFA: Life Technologies and Expression Analysis (LTEA) Assay for Transforming Growth Factor (TGFA) using HepaRG (AID 2283532); conditions: mRNA level, 48 h; actives raise or lower the signal
Outline: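 TGFA transcript quantified by qRT-PCR (Fluidigm arrays) against three housekeeping genes, after 48 hours chemical treatment of HepaRG cells. Top concentration 100 uM with half-log dilutions, 8 points, duplicates, 0.5% DMSO.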

[8] = read-out: Transforming Growth Factor (TGFB1), TGFB1 (gene 7040); assay: LTEA_HepaRG_TGFB1: Life Technologies and Expression Analysis (LTEA) Assay for Transforming Growth Factor (TGFB1) Transporter using HepaRG (AID 2283533); conditions: mRNA level, 48 h; actives raise or lower the signal
Outline: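 TGFB1 transcript measured by qRT-PCR with normalisation to three housekeeping genes (ACTB, GAPDH, POLR2A); human HepaRG line treated in duplicate for 48 hr with an 8-point series topping at 100 uM, 0.5% DMSO vehicle, bidirectionally fitted.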

TIMP1, TIMP1 (gene 7076) = assay: LTEA_HepaRG_TIMP1: Life Technologies and Expression Analysis (LTEA) Assay for TIMP1 using HepaRG (AID 2283534); conditions: mRNA level, 48 h; actives raise or lower the signal
Outline: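 Bidirectional change in TIMP1 transcript versus 0.5% DMSO, measured by TaqMan qRT-PCR with three housekeeping genes for normalization. HepaRG human liver cells dosed 48 h in duplicate, top concentration 100 uM with half-log dilutions.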

[9] = read-out: Tumor necrosis factor receptor 1 (TNFRSF1A), TNFRSF1A (gene 7132); assay: LTEA_HepaRG_TNFRSF1A: Life Technologies and Expression Analysis (LTEA) Assay for Tumor necrosis factor receptor 1 (TNFRSF1A) using HepaRG (AID 2283535); conditions: mRNA level, 48 h; actives raise or lower the signal
Outline: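 mRNA measured by qRT-PCR (TaqMan, Fluidigm arrays) against ACTB/GAPDH/POLR2A housekeepers after 48 h chemical exposure of HepaRG cells. Top concentration 100 uM, half-log 8-point series, duplicates; vehicle 0.5% DMSO, both fit directions.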

[10] = read-out: Thyroid Hormone Responsive (THRSP), THRSP (gene 7069); assay: LTEA_HepaRG_THRSP: Life Technologies and Expression Analysis (LTEA) Assay for Thyroid Hormone Responsive (THRSP) using HepaRG (AID 2283536); conditions: mRNA level, 48 h; actives raise or lower the signal
Outline: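 THRSP transcript quantified by Fluidigm qRT-PCR against three housekeeping genes after 48 h chemical exposure of HepaRG cells in serum-free induction medium; eight-point half-log series, top 100 uM, 0.5% DMSO vehicle, duplicate wells.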

[11] = read-out: Cellular tumor antigen p53 (Homo sapiens) (UniProt P04637); assay: LTEA_HepaRG_TP53: Life Technologies and Expression Analysis (LTEA) Assay for Tumor Protein P53 (TP53) using HepaRG (AID 2283537); conditions: mRNA level, 48 h; actives raise or lower the signal
Outline: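 HepaRG, 48 h exposure, top 100 uM, half-log 8-point, 0.5% DMSO vehicle, duplicates. Read: TP53 mRNA by TaqMan qRT-PCR, normalised to ACTB/GAPDH/POLR2A; bidirectional fit vs DMSO.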

[12] = read-out: UDP glucuronosyltransferase (UGT1A1), UGT1A1 (gene 54658); assay: LTEA_HepaRG_UGT1A1: Life Technologies and Expression Analysis (LTEA) Assay for UDP glucuronosyltransferase (UGT1A1) using HepaRG (AID 2283538); conditions: mRNA level, 48 h; actives raise or lower the signal
Outline: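 Cells are plated, cultured 48 h, switched to serum-free induction medium, then dosed 48 h at eight concentrations (max 100 uM, 0.5% DMSO). RNA is isolated and UGT1A1 expression measured by qRT-PCR; changes versus DMSO are fitted in both directions.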

[13] = read-out: UDP glucuronosyltransferase (UGT1A6), UGT1A6 (gene 54578); assay: LTEA_HepaRG_UGT1A6: Life Technologies and Expression Analysis (LTEA) Assay for UDP glucuronosyltransferase (UGT1A6) using HepaRG (AID 2283539); conditions: mRNA level, 48 h; actives raise or lower the signal
Outline: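 Expression was quantified by TaqMan qRT-PCR on Fluidigm arrays with ACTB/GAPDH/POLR2A normalization and bidirectional fitting against 0.5% DMSO. HepaRG cells (~100,000/well) were treated in duplicate for 48 h at eight half-log concentrations up to 100 uM in serum-free induction medium.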

[14] = read-out: X-box binding protein 1 (XBP1), XBP1 (gene 7494); assay: LTEA_HepaRG_XBP1: Life Technologies and Expression Analysis (LTEA) Assay for X-box binding protein 1 (XBP1) using HepaRG (AID 2283540); conditions: mRNA level, 48 h; actives raise or lower the signal
Outline: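 XBP1 transcript by qRT-PCR (housekeeping-normalized: ACTB, GAPDH, POLR2A) after 48 h chemical treatment of HepaRG cells, 8-point half-log series topping at 100 uM, vehicle 0.5% DMSO. Gain and loss of signal fitted relative to DMSO.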

[15] = LTEA_HepaRG_LDH_cytotoxicity: Cytotoxicity Assessment in the Life Technologies and Expression Analysis (LTEA) Assay (AID 2283563; active = hit-call score of the fitted dose curve at least 0.9, where 1 is the maximum;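 as to AC50: LDH activity released into spent culture medium as a marker of cell death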)
Outline: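 LDH release into culture medium read after 48 h chemical treatment of HepaRG cells. Duplicate wells, eight-point half-log series topping at 100 uM, 0.5% DMSO vehicle and baseline.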

[16] = ATG_XTT_Cytotoxicity: Cytotoxicity Assessment in the Attagene TRANS-FACTORIAL HepG2 Assay (AID 2283584; active = hit-call score of the fitted dose curve at least 0.9, where 1 is the maximum)
Outline: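 Viability endpoint from XTT after 24 h chemical exposure of reporter-transfected human HepG2 liver cells; signal loss fitted relative to DMSO negative control.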

[17] = biological target: Cellular tumor antigen p53 (Homo sapiens) (UniProt P04637); assay: TOX21_p53_BLA_p2_ratio: Tox21 HCT-116 p53 Agonism Beta-lactamase Assay, Ratio, Phase 2 (AID 2283592; active = hit-call score of the fitted dose curve at least 0.9, where 1 is the maximum)
Outline: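 Read-out is the blue/green (460/530 nm, 405 nm excitation) ratio after 2 h CCF4-AM loading, fitted as gain versus DMSO. Compounds, pinned at 217-fold dilution from DMSO stocks, stayed 16 h on HCT-116 beta-lactamase reporter cells seeded 5 h earlier.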

[18] = TOX21_p53_BLA_p2_viability: Viability Assessment in the Tox21 HCT-116 p53 Agonism Beta-lactamase Assay, Phase 2 (AID 2283591; active = hit-call score of the fitted dose curve at least 0.9, where 1 is the maximum;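 also: compound exposure lasted 16 h at 37 °C; actives lower the ATP signal meaning cytotoxicity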)
Outline: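 Cytotoxicity readout: CellTiter-Glo ATP luminescence, 30 min at room temperature, after the beta-lactamase read. Cells were HCT116 exposed 16 h at 37C to compounds pin-transferred at 217-fold dilution from DMSO stocks.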

[19] = read-out: Signal transducer and activator of transcription 3 (Homo sapiens) (UniProt P40763); assay: LTEA_HepaRG_STAT3: Life Technologies and Expression Analysis (LTEA) Assay for Signal transducer and activator of transcription (STAT3) using HepaRG (AID 2283529); conditions: mRNA level, 48 h; actives raise or lower the signal
Outline: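 STAT3 transcript quantified by qRT-PCR against three housekeeping genes (ACTB, GAPDH, POLR2A), fitted both directions relative to DMSO. HepaRG cultures exposed 48 h to eight half-log concentrations, top 100 uM, 0.5% DMSO, serum-free induction medium.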

Measured: AC50

Chain of Nuclear factor erythroid 2-related factor 2 (Homo sapiens) (Q16236 whole entry, looked up): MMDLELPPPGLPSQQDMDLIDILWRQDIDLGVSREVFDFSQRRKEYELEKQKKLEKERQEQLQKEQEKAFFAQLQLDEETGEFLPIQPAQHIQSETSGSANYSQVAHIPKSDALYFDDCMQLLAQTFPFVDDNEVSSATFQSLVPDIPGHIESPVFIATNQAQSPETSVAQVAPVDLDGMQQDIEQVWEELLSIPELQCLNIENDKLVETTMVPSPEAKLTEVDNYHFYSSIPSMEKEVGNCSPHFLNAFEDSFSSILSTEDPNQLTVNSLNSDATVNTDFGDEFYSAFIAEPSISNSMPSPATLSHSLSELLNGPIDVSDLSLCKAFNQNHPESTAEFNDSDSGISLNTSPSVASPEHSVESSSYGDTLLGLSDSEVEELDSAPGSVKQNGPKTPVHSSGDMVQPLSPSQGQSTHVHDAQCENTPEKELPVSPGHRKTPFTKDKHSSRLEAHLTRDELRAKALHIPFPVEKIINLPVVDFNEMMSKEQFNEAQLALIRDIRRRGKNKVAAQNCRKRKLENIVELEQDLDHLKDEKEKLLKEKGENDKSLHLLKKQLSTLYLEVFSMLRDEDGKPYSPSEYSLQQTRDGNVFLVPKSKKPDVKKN
Chain of Signal transducer and activator of transcription 3 (Homo sapiens) (P40763 whole entry, looked up): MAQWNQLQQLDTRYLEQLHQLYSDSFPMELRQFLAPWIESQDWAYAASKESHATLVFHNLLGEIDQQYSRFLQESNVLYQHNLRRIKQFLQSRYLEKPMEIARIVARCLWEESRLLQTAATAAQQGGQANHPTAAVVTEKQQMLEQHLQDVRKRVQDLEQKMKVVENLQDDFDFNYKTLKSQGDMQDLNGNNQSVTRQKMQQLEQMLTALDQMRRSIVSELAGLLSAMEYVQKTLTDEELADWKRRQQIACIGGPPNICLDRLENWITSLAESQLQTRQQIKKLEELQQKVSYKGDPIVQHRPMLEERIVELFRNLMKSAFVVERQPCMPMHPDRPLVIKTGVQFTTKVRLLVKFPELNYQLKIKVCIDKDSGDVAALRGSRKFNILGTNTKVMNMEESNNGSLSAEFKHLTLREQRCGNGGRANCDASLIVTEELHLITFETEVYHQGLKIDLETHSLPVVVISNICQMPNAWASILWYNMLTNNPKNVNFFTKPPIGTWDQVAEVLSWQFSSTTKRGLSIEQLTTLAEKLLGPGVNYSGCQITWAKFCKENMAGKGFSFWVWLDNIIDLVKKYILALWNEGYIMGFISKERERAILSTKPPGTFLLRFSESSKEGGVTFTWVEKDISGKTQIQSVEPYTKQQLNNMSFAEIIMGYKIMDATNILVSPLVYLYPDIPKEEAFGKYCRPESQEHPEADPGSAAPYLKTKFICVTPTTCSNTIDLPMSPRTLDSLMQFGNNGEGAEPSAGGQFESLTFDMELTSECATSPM
Chain of Cellular tumor antigen p53 (Homo sapiens) (P04637 whole entry, looked up): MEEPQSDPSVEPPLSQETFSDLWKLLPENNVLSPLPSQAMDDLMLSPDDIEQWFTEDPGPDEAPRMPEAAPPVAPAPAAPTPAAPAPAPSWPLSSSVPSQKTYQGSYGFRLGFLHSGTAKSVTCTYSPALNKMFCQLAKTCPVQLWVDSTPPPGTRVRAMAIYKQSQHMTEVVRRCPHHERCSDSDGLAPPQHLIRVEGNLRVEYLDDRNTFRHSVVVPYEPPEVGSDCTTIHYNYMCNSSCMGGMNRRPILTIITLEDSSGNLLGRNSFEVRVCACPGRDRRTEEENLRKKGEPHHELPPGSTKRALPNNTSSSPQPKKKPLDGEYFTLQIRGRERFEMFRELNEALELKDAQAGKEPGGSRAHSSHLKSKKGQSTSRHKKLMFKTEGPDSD

Cc1ccc(C)c(O)c1
not listed: [18] | [19]
inactive: all other assays above

C[C@](N)(Cc1ccc(O)c(O)c1)C(=O)O
not listed: TIMP1, TIMP1 (gene 7076) | [19]
inactive: all other assays above

CCCCCCc1ccc(O)cc1O
active: [1] 66.4 µM | [15] 77.7 µM | [18] 69.2 µM and 73.3 µM | [17] 53.5 µM and 42.9 µM
inactive: [2] | [3] | [4] | [19] | [5] | [7] | [8] | TIMP1, TIMP1 (gene 7076) | [9] | [11] | [12] | [13] | [14] | [16] | [17]

NC(=O)NO
not listed: [6] | TIMP1, TIMP1 (gene 7076)
inactive: all other assays above

Cc1c(-c2cccnc2)c2ccccc2n1CCCCC(=O)O
active: [1] 27.6 µM
not listed: [16] | [18] | [19]
inactive: all other assays above

CC[C@H]1CC[C@H](NCc2cc3c(cc2OC)[C@H]2C[C@H]2C(=O)N3C)[C@H](c2ccccc2)N1
active: [6] 50 µM | [10] 29.3 µM | [12] 19 µM
not listed: [16] | [19]
inactive: all other assays above

CCCCC(CC)COC(=O)CCCCCCCCC(=O)OCC(CC)CCCC (stereo not given)
not listed: [6] | [10] | [15]
inactive: all other assays above
